Compound activity from PubChem.
Only some compounds are listed: those with a hit (about 0.92% of all), similar ones and a draw of the others.
MEP2 TOR yeast: modulators of TOR pathway MEP2-GFP in S. cerevisiae; S. cerevisiae MEP2-GFP strain, flow cytometry GFP, 3 h; 100% = DMSO control level; GFP response vs DMSO, % at 10 µM; 0.51% of 330,000 active; AID 2016;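 active = GFP response versus DMSO above a set limit, roughly screen mean plus 3 SD, cut at about 180% in these data; inconclusive = fewer than 70 cells counted for a yeast strain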;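 note: median GFP fluorescence of the barcode-gated MEP2-GFP cells per well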
CIT2 TOR yeast: modulators of TOR pathway CIT2-GFP in S. cerevisiae. S. cerevisiae CIT2-GFP strain, flow cytometry, 3 h; 100 means same as DMSO wells. GFP response vs DMSO, % at 10 µM. 0.065% of 320,000 active. AID 2029;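 active = GFP response relative to DMSO above a set limit, near the screen mean plus 3 SD, cut at about 150% in these data; inconclusive = Fewer than 70 cells measured for a yeast strain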;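 note: ratio of well median GFP fluorescence to mean of DMSO wells on the plate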
AGP1 TOR yeast: modulators of TOR pathway AGP1-GFP in S. cerevisiae; GFP response vs DMSO, % at 10 µM; S. cerevisiae AGP1-GFP multiplex flow cytometry, 3 h; GFP as percent of DMSO wells; AID 2066; 0.02% of 320,000 active;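 active = GFP response relative to DMSO above a set limit, near screen average plus 3 SD, cut at about 150% in these data; inconclusive = fewer than 70 cells counted for the yeast strain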;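 note: median GFP channel fluorescence of the gated AGP1 strain per well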
RPL19A TOR yeast: alters RPL19A-GFP fluorescence in TOR pathway yeast screen; S. cerevisiae RPL19A-GFP strain, flow cytometry, 3 h; active compounds read low; percent response vs DMSO, % at 10 µM; 0.3% of 330,000 active;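 active = percent response vs DMSO below 50%; inconclusive = fewer than 70 events counted for the yeast strain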;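 note: median channel GFP fluorescence of the barcoded RPL19A-GFP strain; lower means less RPL19A-GFP as with rapamycin TOR inhibition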
LAP4 TOR yeast: yeast TOR pathway LAP4-GFP modulation; 0.34% of 320,000 active; S. cerevisiae LAP4-GFP multiplex, flow cytometry GFP, 3 h; median GFP as percent of DMSO wells; AID 2023; GFP response vs DMSO, % at 10 µM;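 active = GFP response vs DMSO above a set limit, about the screen mean plus 3 SD, cut at about 150% in these data; inconclusive = under 70 cell events counted for the yeast strain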
Each line names hits and unclear results; the compound was inactive in the other large screens; [ ] = remark or other dose.

Cc1ccc(C(=O)NCC(=O)OCN2C(=O)c3ccccc3C2=O)cc1C	none
Cc1ccc(C2=NOC(=O)/C2=C\c2ccccc2)cc1	none
Cc1ccccc1N=C1NN=C(c2ccccc2F)CS1	none
CC1CCN(C(=O)c2ccccc2NC(=O)c2cccc(S(=O)(=O)N(C)C)c2)CC1	none
c1cc2c(cc1C1CCCCC1)c1c3n2CCCNC3CCC1 (stereo unspecified)	LAP4 TOR yeast 188
CN1CCN(C(=S)Nc2ccc(S(N)(=O)=O)cc2)CC1	none
CCN(CC)Cc1c(C(=O)N/N=C/c2cccc3ccccc23)nnn1-c1nonc1N	none
Cc1ccc(CNC(=O)N[C@@H](Cc2ccccc2)C(=O)O)cc1	none
O=c1[nH]ncc2c3ccccc3n(Cc3ccc(F)cc3)c12	MEP2 TOR yeast 235.2[may fluoresce violet], CIT2 TOR yeast inconclusive, AGP1 TOR yeast inconclusive
CCOC(=O)CNC(=O)c1cn(CC(C)C)c(=O)c2cc(OC)c(OC)cc12	MEP2 TOR yeast 248[may fluoresce violet], CIT2 TOR yeast inconclusive, AGP1 TOR yeast inconclusive, RPL19A TOR yeast 41[may fluoresce violet]
COc1cccc(/C=N/NC(=O)c2ccncc2)c1OC(=O)c1ccc(Br)cc1	CIT2 TOR yeast inconclusive, AGP1 TOR yeast inconclusive, RPL19A TOR yeast 17[may fluoresce violet]
CN1C(=O)/C(=C/c2ccc(-c3ccccc3[N+](=O)[O-])o2)SC1=Nc1ccc(Cl)c(C(=O)O)c1	CIT2 TOR yeast inconclusive, AGP1 TOR yeast inconclusive, RPL19A TOR yeast 41[may fluoresce violet]
O=S(=O)(NC1=NCCCCC1)c1ccc2sc(NS(=O)(=O)c3ccc4ccccc4c3)nc2c1	MEP2 TOR yeast 243.2[may fluoresce violet], CIT2 TOR yeast inconclusive, RPL19A TOR yeast 40.7[may fluoresce violet]
CCC(=O)N1CCc2cc(Br)cc(S(=O)(=O)N3CCC(C(=O)NC(C)(C)C)CC3)c21	none
O=C(C1CC(c2ccccc2O)=NO1)N1CCCCC1 (stereo unspecified)	none
Cc1ccc(NC(=O)c2ccc(Cn3cc(Br)cn3)o2)cc1	MEP2 TOR yeast 206.1[may fluoresce violet], CIT2 TOR yeast inconclusive, RPL19A TOR yeast 44.0[may fluoresce violet]
COc1cc2c(C(=O)N3CCN(C4CCCCC4)CC3)cn(CC(C)C)c(=O)c2cc1OC	MEP2 TOR yeast 201[may fluoresce violet], CIT2 TOR yeast inconclusive, RPL19A TOR yeast 49[may fluoresce violet]
Cc1nc2c(-c3ccc(F)cc3)cnn2c(N)c1-c1ccccc1	LAP4 TOR yeast 165
COc1cccc2c1C(=O)c1c(O)c3c(c(O)c1C2=O)C[C@@](O)(C(=O)CO)C[C@@H]3O[C@H]1C[C@H](N)[C@@H](O)[C@H](C)O1	none
CC(C)NC(=O)COc1ccc(S(=O)(=O)N(C)Cc2ccccc2)cc1	MEP2 TOR yeast 407.7[may fluoresce violet], CIT2 TOR yeast inconclusive
c1cncc(Nc2nc(-c3cccnc3)cs2)c1	none
CN(Cc1ccccc1)S(=O)(=O)c1ccc(OCC(=O)NCc2ccccn2)cc1	none
CCOc1ccc(NC(=O)C/C(C)=N/NC(=O)COc2ccc(Br)cc2C)cc1	MEP2 TOR yeast 252.1[may fluoresce violet], CIT2 TOR yeast inconclusive
O=C(NC(=S)NCCN1CCOCC1)c1cccc(Cl)c1	MEP2 TOR yeast 218[may fluoresce violet], CIT2 TOR yeast inconclusive, AGP1 TOR yeast inconclusive, RPL19A TOR yeast 24[may fluoresce violet]
Cc1cc(-c2ccc(N=Nc3c(S(=O)(=O)O)cc4cc(S(=O)(=O)O)cc(N)c4c3O)c(C)c2)ccc1N=Nc1c(S(=O)(=O)O)cc2cc(S(=O)(=O)O)cc(N)c2c1O	RPL19A TOR yeast inconclusive, LAP4 TOR yeast 400.2[may fluoresce red]
Nc1nc(NCc2ccccc2)nc(NCc2ccccc2)c1[N+](=O)[O-]	none
CCN(CC)Cc1c(C(=O)N/N=C/c2ccccn2)nnn1-c1nonc1N	MEP2 TOR yeast 295.2[may fluoresce violet], CIT2 TOR yeast inconclusive
Clc1ccccc1Nc1nc(-c2cccnc2)cs1	MEP2 TOR yeast 210[may fluoresce violet], CIT2 TOR yeast inconclusive, AGP1 TOR yeast inconclusive, RPL19A TOR yeast 43[may fluoresce violet]
CCCN1CCN(C(=O)c2cn(CC(C)C)c(=O)c3cc(OC)c(OC)cc23)CC1	none
COc1ccccc1S(=O)(=O)CC(O)COc1ccccc1Cl (stereo unspecified)	CIT2 TOR yeast 150.4[may fluoresce green]
COc1ccc(C(=O)N/C(=C\c2cn(C)c3ccccc23)C(=O)NCCCn2ccnc2)cc1	MEP2 TOR yeast 181[may fluoresce violet], CIT2 TOR yeast inconclusive, AGP1 TOR yeast inconclusive
Cc1cc(NC(=O)c2ccc(Br)o2)ccc1NC(=O)c1ccco1	MEP2 TOR yeast 238[may fluoresce violet], CIT2 TOR yeast inconclusive, AGP1 TOR yeast inconclusive, RPL19A TOR yeast 45[may fluoresce violet]
O=C(O)C1CCCCC1C(=O)Nc1ccc(F)c(F)c1 (stereo unspecified)	none
CC1(C)NC(=O)N(CC(=O)N2CCN(S(=O)(=O)c3ccccc3C(F)(F)F)CC2)C1=O	none
